# Source: PubChem BioAssay AID652105 (National Center for Advancing Translational Sciences (NCATS), 2013)
# The whole screen tested about 330,000 compounds, of which about 4,100 (1.2%) were called active. Roughly 2% stayed inconclusive and do not appear here. Shown is part of a subset that was picked to be rich in actives. Values without a mark were called inactive. How the source made its calls: active means max response of -50% or lower; inconclusive means between -30% and -50%; inactive means -30% or higher.
# Molecular target: Phosphatidylinositol 5-phosphate 4-kinase type-2 alpha (Homo sapiens) (UniProt P48426)
# Assay: qHTS for Inhibitors of phosphatidylinositol 5-phosphate 4-kinase (PI5P4K); further: value at the top dose of about 77 µM
# Conditions: PI5P4Kalpha enzyme, ADP-Glo luminescence, 60 min; hits give low values
# Excerpt: In addition to finding PI5P, we discovered the type II phosphatidylinositol 5-phosphate 4-kinase (PI5P4K) family (alpha, beta, gamma isoforms) that catalyze the conversion of PI5P to PI(4,5)P2. Alternatively, PI(4,5)P2 can also be synthesized through phosphatidylinositol-4-phosphate (PI4P) by the type I phosphatidylinositol 4-phosphate 5-kinases (PI4P5K). These PI5P4K enzymes therefore represent one way by which cells can regulate endogenous PI5P levels and play important roles in insulin signaling and in stress responses.
# This proposal aims to identify and optimize specific modulators of human PI5P4K, phosphatidylinositol-5-phosphate 4-kinase (Type II PIPK), a family of kinases that regulate AKT signaling and tumor cell growth. In this project we aim to identify inhibitors of human PI5P4K using a quantitative high-throughput screening approach against the MLSMR containing ~400,000 small molecules.
# NIH Chemical Genomics Center [NCGC]
# NIH Molecular Libraries Probe Centers Network [MLPCN]
# Assay Submitter (PI): Atsuo Sasaki, Beth Israel Deaconess Medical Center
# 2 microL of PI5P4Kalpha/substrate buffer (columns 1-2, 5-48) are dispensed into Greiner white solid bottom 1536-well assay plates; column 3 receives only PI5P4Kalpha buffer as 0x substrate controls; column 4 receives only substrate buffer as 0x PI5P4Kalpha controls. Final assay buffer consists of 0.038 M HEPES pH 7.4, 0.28 mM EGTA, 0.1% CHAPS, and 5% DMSO (final concentration). Compounds are then transferred via Kalypsys pin tool equipped with 1536-pin array (10 nL slotted pins, V&P Scientific, San Diego, CA). Following addition of compound, 1 microL of ATP (5 microM final concentration, all columns) is added to initiate the reaction. ATP is diluted in an assay buffer consisting of 0.02 M HEPES pH 7.4, 60 mM MgCl2, 15 microM ATP, and 0.1% CHAPS. The plates are then incubated at room temperature for 60 minutes. ADP-Glo reagent 1 is added (2 microL) and plates incubated for 45 minutes, before ADP-Glo reagent 2 (4 microL) is added and plates incubated for 30 minutes. They are then transferred to a ViewLux high-throughput CCD imager (PerkinElmer) wherein single end-point measurements of luminescence are acquired using a clear filter.
# On the % scale 0 is the no-effect control and ±100 the full control effect.
# Phosphatidylinositol 5-phosphate 4-kinase type-2 alpha (Homo sapiens), sequence (P48426 whole entry, looked up): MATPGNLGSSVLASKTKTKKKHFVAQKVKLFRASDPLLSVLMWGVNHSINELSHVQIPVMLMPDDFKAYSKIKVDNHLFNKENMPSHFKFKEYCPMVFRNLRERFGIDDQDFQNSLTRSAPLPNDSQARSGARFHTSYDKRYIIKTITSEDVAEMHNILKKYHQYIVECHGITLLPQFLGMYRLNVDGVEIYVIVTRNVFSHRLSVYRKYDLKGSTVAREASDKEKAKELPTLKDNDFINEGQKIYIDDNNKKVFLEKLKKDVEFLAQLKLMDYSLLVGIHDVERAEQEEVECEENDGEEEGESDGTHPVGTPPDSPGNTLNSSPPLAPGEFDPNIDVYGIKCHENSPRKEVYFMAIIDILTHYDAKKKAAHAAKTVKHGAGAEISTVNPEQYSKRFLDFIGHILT
row,Compound,max response
1,O=C1NC(=O)C(Cc2ccccc2)C(=O)N1,-28.7%
2,COC(=O)C1=C(c2ccc(OCc3ccccc3)cc2)C[C@@H]2CC[C@H]1N2C(=O)NCc1ccc(Cl)cc1,5.92%
3,COc1ccc(-n2nnnc2C(c2cccc3ccccc23)N2CCC(n3c(=O)[nH]c4ccccc43)CC2)cc1 (stereo not given),0.885%
4,O=C1NC(=O)N(Cc2ccco2)C(=O)/C1=C\c1ccc(-c2ccc(F)cc2)o1,-73.5% (active)
5,O=C1NC(=O)N(Cc2ccco2)C(=O)/C1=C\c1cccn1CCOc1ccccc1,-24.2%
6,O=c1[nH]c(=O)n(Cc2ccccc2)c(O)c1/C=N/Nc1c(F)c(F)c(F)c(F)c1F,4.31%
7,COc1ccc(N2C(=O)/C(=C/c3ccco3)C(=O)NC2=S)cc1,-103% (active)
8,CCOC(=O)c1cccc(C2=C(CNC(=O)c3ccncc3)[C@H]3CC[C@@H](C2)N3Cc2ccccc2)c1,-3.84%
9,O=C1CC(=O)N(Cc2ccccc2)C(=O)N1CCCCCCN1C(=O)CC(=O)N(Cc2ccccc2)C1=O,-68.4% (active)
10,O=C1NC(=O)C(C/C=C/c2ccccc2)C(=O)N1,-78.1% (active)
11,C=CCN(CC=C)C(=O)Nc1ccc(OCC)cc1,-4.12%
12,O=C(CN1CCCC1=O)NCCc1ccccc1,1.78%
13,S=C(NCCc1ccccc1)N1Cc2cc(N3CCOCC3)ccc2-n2nncc2C1,-1.37%
14,O=C1NC(=O)N(c2ccccc2)C(=O)/C1=C/c1ccc([N+](=O)[O-])s1,-72.2% (active)
15,COc1cccc(C(c2nnnn2-c2ccc3c(c2)OCCO3)N2CCC3(CC2)C(=O)NCN3c2ccccc2)c1OC (stereo not given),-0.4%
16,O=c1[nH]c2ccccc2n1C1CCN(C(c2ccccc2)c2nnnn2Cc2ccccc2)CC1 (stereo not given),-4.66%
17,O=C1NCN(c2ccccc2)C12CCN(C(c1cccs1)c1nnnn1C1CCCCC1)CC2 (stereo not given),-2.62%
18,O=c1[nH]c2ccccc2n1C1CCN(C(c2ccnc3ccccc23)c2nnnn2Cc2ccccc2)CC1 (stereo not given),-3.14%
19,CCCCC(=O)N/N=C/c1c(O)n(-c2ccccc2)c(=O)[nH]c1=O,-1.14%
20,COC(=O)CN(CCCl)P1(=O)OCCCN1CCCl (stereo not given),-2.26%
21,CCOC(=O)CNC(=O)N1Cc2cc(N3CCCCC3)ccc2-n2nncc2C1,7.51%
22,COc1cccc(N2C(=O)NC(=O)/C(=C\c3ccc([N+](=O)[O-])s3)C2=O)c1,-64.2% (active)
23,O=C1NC(=O)N(CCc2ccc(F)cc2)C(=O)/C1=C/C=C/c1ccccc1,-26.8%
24,O=C(NC1CCCCC1)N1Cc2cc(N3CCCCC3)ccc2-n2nncc2C1,-0.829%
25,Cc1ncoc1C(=O)NCC1=C(c2cccc3ccccc23)C[C@@H]2CC[C@H]1N2Cc1ccco1,7.08%
26,O=P(OC1=CCCCC1)(c1ccccc1)c1ccccc1,1.07%
27,c1cc2c(c(NC3=NCCCS3)c1)CCCC2,-10.3%
28,COC(=O)C1=C(c2ccc(OCc3ccccc3)cc2)C[C@@H]2CC[C@H]1N2C(=O)NCc1cccc(F)c1,0.749%

row,Compound,max response
1,O=C(O)CCn1cc(C=C2C(=O)NC(=S)NC2=O)c(-c2cccc(Br)c2)n1,-58.5% (active)
2,CSCCC(c1nnnn1C(C)(C)C)N1CCC(n2c(=O)[nH]c3ccccc32)CC1 (stereo not given),8.06%
3,C=CCN1C(=O)NC(=O)/C(=C/c2ccc(OCC(=O)Nc3ccc(C)cc3)cc2)C1=O,-72.6% (active)
4,CC(C)CN1Cc2cc(N3CCCCC3)ccc2-n2nncc2C1,-0.0123%
5,Cc1c(C(=O)O)cccc1-n1c(C)cc(/C=C2\C(=O)NC(=O)N(c3ccc4c(c3)OCO4)C2=O)c1C,-18.8%
6,COC(=O)C[C@H]1CC[C@H]2NC[C@@H](O)COC[C@@H]2O1,-5.22%
7,COc1cccc(N2C(=O)NC(=O)/C(=C\c3cn(C)c4ccccc34)C2=O)c1,5.95%
8,CCC(=NCCc1ccccc1)c1c(O)n(C2CCCCC2)c(=O)[nH]c1=O,-4.68%
9,COc1cc(C(=O)N2Cc3ccc(Br)cc3-n3nncc3C2)cc(OC)c1OC,-0.882%
10,Cc1ccccc1N1C(=O)NC(=O)/C(=C\c2cc(C)n(C)c2C)C1=O,0.241%
11,COc1ccc(C2C=C(C)Oc3c2c(=O)oc2ccccc32)cc1OC (stereo not given),1.36%
12,CC/C(=N\NC(=O)c1ccccc1O)c1c(O)n(Cc2ccccc2)c(=O)[nH]c1=O,-90.3% (active)
13,Cc1cccc(N2C(=O)NC(=O)/C(=C\c3cnn(-c4ccccc4)c3)C2=O)c1,-69.1% (active)
14,CC(=O)NCC1=C(c2ccc3ccccc3c2)C[C@@H]2CC[C@H]1N2Cc1ccco1,-10.1%
15,CCC(=O)c1ccc(OCC(=O)N2CCN(CC(=O)Nc3ccc(C)cc3)CC2)cc1,1.24%
16,c1ccc(N2Cc3ccccc3-n3nncc3C2)nc1,-2.17%
17,COc1ccc2c(c1)NP(=S)(c1ccccc1)N2 (stereo not given),-27.5%
18,O=C(N/N=C/c1c(O)n(Cc2ccccc2)c(=O)[nH]c1=O)c1ccccc1,-53.6% (active)
19,O=c1c2ccccc2nc(CBr)n1-c1ccc(Cl)cc1,-9.65%
20,CCC(=NCCCO)c1c(O)n(-c2ccc(OC)cc2)c(=O)[nH]c1=O,0.144%
21,CCOC(=O)[C@]12Cc3cc(OC)ccc3[C@H]1N(C(C)C)C(=O)c1ccccc12,1.48%
22,CCOC(=O)[C@]12Cc3ccccc3[C@H]1N(C1CCCCC1)C(=O)c1cc(OC)ccc12,-1.4%
23,COc1ccc(NC(=O)N2Cc3ccccc3-n3nncc3C2)cc1,-4.3%
24,CCn1cc(CN2CCCC(C(=O)c3cccc(C(F)(F)F)c3)C2)cn1 (stereo not given),5.27%
25,O=c1c2ccccc2[nH]c(=S)n1-c1cccc(Cl)c1,-8.39%
26,CC(=CCOc1ccc2ccc(=O)oc2c1)C1=CC(=O)C(C)(C)O1,4.71%
27,O=C(NCC1=C(c2ccc3ccccc3c2)C[C@@H]2CC[C@H]1N2Cc1ccco1)c1cccs1,-1.39%
